The record followed here is the supplement of paper PMC10849652.

Of roughly 8,800 targets only a part is listed; those with a hit were picked by preference. About 0.5% of all pairs of compound and target were hits. A number with no mark means an inactive call.

Sequence of UniProt Q8TDX7 (Q8TDX7 whole entry, looked up): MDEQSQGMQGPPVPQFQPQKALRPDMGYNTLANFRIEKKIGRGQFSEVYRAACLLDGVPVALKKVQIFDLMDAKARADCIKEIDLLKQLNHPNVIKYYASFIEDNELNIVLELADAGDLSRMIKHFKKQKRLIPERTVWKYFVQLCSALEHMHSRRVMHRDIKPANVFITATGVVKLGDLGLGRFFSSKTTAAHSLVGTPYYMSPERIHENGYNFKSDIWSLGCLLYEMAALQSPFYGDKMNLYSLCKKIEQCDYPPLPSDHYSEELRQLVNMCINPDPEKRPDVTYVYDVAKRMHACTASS
Sequence of UniProt Q12769 (Q12769 whole entry, looked up): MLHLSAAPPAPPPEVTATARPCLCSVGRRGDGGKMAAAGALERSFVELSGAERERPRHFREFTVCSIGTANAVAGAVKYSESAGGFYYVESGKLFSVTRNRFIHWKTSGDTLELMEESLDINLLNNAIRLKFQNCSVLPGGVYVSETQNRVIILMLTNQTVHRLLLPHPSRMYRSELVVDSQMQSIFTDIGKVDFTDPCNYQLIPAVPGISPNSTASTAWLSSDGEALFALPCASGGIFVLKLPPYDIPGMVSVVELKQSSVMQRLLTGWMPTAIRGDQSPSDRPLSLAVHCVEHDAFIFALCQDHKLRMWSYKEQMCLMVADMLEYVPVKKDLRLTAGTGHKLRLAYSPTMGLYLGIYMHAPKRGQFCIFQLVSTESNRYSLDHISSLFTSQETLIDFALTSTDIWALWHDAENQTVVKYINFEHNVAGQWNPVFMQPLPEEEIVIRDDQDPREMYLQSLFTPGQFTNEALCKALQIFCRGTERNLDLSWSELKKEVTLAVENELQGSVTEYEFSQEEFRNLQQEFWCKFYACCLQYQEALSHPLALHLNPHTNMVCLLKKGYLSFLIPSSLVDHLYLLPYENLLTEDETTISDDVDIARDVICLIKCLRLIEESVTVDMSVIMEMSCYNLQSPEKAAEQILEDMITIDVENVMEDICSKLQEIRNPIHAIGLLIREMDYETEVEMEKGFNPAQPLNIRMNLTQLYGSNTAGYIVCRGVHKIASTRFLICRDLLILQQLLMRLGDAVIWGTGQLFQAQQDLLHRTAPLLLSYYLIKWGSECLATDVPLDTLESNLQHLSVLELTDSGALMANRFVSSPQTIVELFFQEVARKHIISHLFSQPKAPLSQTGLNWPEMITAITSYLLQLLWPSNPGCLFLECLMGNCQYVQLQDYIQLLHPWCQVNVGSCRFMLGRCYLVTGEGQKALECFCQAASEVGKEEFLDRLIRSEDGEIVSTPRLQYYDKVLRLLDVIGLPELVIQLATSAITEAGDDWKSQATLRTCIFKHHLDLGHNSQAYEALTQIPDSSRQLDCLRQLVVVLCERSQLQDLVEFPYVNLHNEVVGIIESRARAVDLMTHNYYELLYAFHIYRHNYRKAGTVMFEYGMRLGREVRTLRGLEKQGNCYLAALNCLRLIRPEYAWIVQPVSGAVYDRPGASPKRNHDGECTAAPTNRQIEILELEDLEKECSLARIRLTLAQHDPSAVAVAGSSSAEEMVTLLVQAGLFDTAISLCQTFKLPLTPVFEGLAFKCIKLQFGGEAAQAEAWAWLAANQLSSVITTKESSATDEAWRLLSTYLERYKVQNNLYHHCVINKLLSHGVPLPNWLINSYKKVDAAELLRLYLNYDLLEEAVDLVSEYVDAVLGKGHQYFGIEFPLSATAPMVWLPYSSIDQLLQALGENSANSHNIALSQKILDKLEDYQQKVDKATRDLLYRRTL
Sequence of UniProt Q8TAT6 (Q8TAT6 whole entry, looked up): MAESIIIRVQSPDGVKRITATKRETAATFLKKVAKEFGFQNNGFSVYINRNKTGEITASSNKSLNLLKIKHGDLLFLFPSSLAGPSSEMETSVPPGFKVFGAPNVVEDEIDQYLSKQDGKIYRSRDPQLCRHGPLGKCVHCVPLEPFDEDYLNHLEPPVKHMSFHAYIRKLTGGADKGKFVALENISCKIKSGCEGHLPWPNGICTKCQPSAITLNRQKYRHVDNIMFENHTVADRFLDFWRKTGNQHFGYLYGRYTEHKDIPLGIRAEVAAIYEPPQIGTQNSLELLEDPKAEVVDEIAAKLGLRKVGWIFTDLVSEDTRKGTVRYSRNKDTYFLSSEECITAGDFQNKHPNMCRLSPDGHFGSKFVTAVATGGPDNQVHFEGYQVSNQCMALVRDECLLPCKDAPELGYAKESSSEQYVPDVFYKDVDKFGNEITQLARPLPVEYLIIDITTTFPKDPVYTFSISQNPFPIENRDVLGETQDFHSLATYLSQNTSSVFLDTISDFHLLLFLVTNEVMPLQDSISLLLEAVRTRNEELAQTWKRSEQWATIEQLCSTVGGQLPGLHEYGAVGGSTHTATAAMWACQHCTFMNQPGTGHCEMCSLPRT
Sequence of UniProt Q8N1F7 (Q8N1F7 whole entry, looked up): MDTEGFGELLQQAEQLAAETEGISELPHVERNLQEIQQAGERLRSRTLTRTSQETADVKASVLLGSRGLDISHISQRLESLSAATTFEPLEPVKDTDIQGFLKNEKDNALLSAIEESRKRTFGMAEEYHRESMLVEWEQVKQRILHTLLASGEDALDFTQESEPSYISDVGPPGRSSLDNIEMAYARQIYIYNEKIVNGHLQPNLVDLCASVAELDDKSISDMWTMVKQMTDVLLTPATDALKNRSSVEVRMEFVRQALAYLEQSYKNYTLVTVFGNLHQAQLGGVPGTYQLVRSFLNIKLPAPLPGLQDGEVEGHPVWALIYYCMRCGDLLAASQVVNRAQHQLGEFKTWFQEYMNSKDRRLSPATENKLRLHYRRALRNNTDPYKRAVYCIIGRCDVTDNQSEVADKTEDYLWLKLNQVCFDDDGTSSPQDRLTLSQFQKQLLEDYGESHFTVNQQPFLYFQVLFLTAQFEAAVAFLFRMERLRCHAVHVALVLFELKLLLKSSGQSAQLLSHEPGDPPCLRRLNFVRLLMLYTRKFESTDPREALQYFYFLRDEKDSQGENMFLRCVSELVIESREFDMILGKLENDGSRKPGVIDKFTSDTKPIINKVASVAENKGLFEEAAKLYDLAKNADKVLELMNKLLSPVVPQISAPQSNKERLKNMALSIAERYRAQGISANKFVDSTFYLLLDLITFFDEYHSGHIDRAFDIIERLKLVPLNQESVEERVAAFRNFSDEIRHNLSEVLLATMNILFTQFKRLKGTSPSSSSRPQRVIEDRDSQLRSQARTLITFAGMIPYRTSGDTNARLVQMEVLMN
Sequence of UniProt P08651 (P08651 whole entry, looked up): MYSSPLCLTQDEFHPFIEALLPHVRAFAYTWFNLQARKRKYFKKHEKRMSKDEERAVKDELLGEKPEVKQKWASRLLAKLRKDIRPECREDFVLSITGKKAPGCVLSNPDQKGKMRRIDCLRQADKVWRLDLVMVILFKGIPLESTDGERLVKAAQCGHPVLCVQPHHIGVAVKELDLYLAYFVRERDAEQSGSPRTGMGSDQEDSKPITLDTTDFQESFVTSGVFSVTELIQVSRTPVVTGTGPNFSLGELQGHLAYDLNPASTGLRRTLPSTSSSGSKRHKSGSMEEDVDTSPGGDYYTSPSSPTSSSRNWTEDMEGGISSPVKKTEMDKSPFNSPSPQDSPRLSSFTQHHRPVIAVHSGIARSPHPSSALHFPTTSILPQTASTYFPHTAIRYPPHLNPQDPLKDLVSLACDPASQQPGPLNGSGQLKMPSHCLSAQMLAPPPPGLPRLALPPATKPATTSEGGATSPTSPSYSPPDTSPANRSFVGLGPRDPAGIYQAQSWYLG
Sequence of UniProt Q9Y530 (Q9Y530 whole entry, looked up): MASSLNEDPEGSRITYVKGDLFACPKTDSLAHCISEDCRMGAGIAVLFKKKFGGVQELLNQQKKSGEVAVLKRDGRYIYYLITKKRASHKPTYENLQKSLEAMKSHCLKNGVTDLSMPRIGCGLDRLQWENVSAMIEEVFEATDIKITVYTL
Sequence of UniProt Q9NX02 (Q9NX02 whole entry, looked up): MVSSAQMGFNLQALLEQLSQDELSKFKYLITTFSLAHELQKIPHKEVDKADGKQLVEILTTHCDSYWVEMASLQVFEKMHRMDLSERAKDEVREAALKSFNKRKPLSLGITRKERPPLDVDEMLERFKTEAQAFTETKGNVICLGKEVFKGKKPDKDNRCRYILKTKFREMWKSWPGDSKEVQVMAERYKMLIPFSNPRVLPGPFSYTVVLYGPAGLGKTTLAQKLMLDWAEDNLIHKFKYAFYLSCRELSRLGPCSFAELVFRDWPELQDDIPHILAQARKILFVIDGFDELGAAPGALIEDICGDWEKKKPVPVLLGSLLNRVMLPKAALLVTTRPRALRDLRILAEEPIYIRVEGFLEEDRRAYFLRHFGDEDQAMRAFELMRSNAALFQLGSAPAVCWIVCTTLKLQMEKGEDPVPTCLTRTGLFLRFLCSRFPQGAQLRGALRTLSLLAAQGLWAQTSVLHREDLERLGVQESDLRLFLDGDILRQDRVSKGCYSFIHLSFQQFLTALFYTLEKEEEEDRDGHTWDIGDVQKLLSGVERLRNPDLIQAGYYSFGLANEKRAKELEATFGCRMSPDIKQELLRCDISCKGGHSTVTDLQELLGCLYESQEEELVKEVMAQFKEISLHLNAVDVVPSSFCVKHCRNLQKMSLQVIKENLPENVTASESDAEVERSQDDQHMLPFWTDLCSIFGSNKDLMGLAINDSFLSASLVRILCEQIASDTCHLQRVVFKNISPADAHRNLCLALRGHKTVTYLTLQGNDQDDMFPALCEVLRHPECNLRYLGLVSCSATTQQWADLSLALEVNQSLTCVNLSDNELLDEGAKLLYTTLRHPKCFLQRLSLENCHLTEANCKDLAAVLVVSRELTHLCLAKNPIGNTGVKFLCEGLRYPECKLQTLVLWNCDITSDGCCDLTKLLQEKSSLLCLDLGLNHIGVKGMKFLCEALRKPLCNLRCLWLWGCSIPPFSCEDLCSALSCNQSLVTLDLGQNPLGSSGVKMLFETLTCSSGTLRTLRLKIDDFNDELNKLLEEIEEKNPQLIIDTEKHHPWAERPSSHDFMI

Compound in the first test: C#Cc1cccc(Nc2ncnc3cc(OCCOC)c(OCCOC)cc23)c1 [erlotinib]
Briefly: log2 fold change, soluble protein after heating vs DMSO (PISA); higher = thermal stabilisation; K562 lysate, 10 uM; active = over 0.2 and 3.5 SD of the protein, either way, in both replicates (recomputed). The gist of the method: (§1)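 Log-two fold change in thermal stability relative to solvent controls is reported from duplicates. For each sample, crude K562 extract from dounce-homogenised pellets in PBS pH 7.4 with 1 mM MgCl2, at 1 mg/mL protein, was treated with 10 μM compound for 30 min. Aliquots heated for 3 min across 48°C-58°C were pooled, brought to 0.5% NP-40 at 4°C and cleared at 21,000xg for 90 min. The supernatant was quantified by TMTpro 16plex LC-MS/MS with channel sums equalised.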
On to NUP93 (UniProt Q8N1F7), for which the log2 fold change is 0.025.
On the same count and under the same terms, the same measure for PANK4 (UniProt Q9NVE7): 0.013; for NIPSNAP3A (UniProt Q9UFN0): 0.008.
On the same count and under the same terms, the same measure for OSBP2 (UniProt Q969R2): -0.019.
Same read-out and setting: the same measure for MTCH2 (UniProt Q9Y6C9): 0.004.
Consider NUP160 (UniProt Q12769), for which the log2 fold change is 0.038.
Turning to NEK7 (UniProt Q8TDX7), the log2 fold change was -0.004.
The same measure, in the same setting: the same measure for NLRP2 (UniProt Q9NX02): 0.004; for NUMB (UniProt P49757): -0.029; for NEK9 (UniProt Q8TD19): -0.008.
In the case of MSH6 (UniProt P52701), the log2 fold change is 0.011.
Consider NIFK (UniProt Q9BYG3), for which the log2 fold change is 0.
Consider OGFOD2 (UniProt Q6N063), for which the log2 fold change is 0.034.
On the same count and under the same terms, the same measure for NFATC1 (UniProt O95644): -0.002; for NFIC (UniProt P08651): 0.014; for OARD1 (UniProt Q9Y530): 0.002.
Turning to NOB1 (UniProt Q9ULX3), the log2 fold change was 0.011.
On the same count and under the same terms, the same measure for NARS2 (UniProt Q96I59): -0.027; for NUP188 (UniProt Q5SRE5): 0.066; for NFKBIE (UniProt O00221): 0.014.
Regarding NNT (UniProt Q13423), the log2 fold change was -0.027.
ORC5 (UniProt O43913): the log2 fold change was 0.014.
Turning to MYO1D (UniProt O94832), the log2 fold change is 0.01.
Consider OTUD7B (UniProt Q6GQQ9), for which the log2 fold change was 0.028.
In the case of NUF2 (UniProt Q9BZD4), the log2 fold change is 0.009.
PBK (UniProt Q96KB5): the log2 fold change was 0.012.
As for NUDT4 (UniProt Q9NZJ9), the log2 fold change was -0.043.
Still for that read-out and setting: the same measure for MYD88 isoform 6 (UniProt Q99836): -0.066; for MRPL53 (UniProt Q96EL3): -0.036.
As to MTMR6 (UniProt Q9Y217), the log2 fold change was 0.01.
Turning to NELFCD (UniProt Q8IXH7), the log2 fold change was 0.034.
For the target NPLOC4 isoform 2 (UniProt Q8TAT6), the log2 fold change was -0.022.
Turning to NCOR2 (UniProt C9J0Q5), the log2 fold change is 0.044.
With NUDT5 (UniProt Q9UKK9), the log2 fold change was -0.013.
Regarding NMT1 (UniProt P30419), the log2 fold change is -0.027.
On to PARD3 (UniProt Q8TEW0), for which the log2 fold change is 0.1.

Compound in a further test: C/C(=N\NC(=O)C1=CC(=CC=C1)S(=O)(=O)N2CCOCC2)/C3=C(C=CC(=C3)Cl)O
The test is described as above. In a few lines:
as §1
On to NUP93 (UniProt Q8N1F7), for which the log2 fold change is 0.058.
For PANK4 (UniProt Q9NVE7), the log2 fold change is -0.012.
Turning to NIPSNAP3A (UniProt Q9UFN0), the log2 fold change is -0.014.
For the target OSBP2 (UniProt Q969R2), the log2 fold change is -0.254.
As for MTCH2 (UniProt Q9Y6C9), the log2 fold change is 0.051.
On to NUP160 (UniProt Q12769), for which the log2 fold change was 0.041.
As for NEK7 (UniProt Q8TDX7), the log2 fold change was 0.042.
On the same count and under the same terms, the same measure for NLRP2 (UniProt Q9NX02): -0.015; for NUMB (UniProt P49757): 0.01; for NEK9 (UniProt Q8TD19): 0.038.
With MSH6 (UniProt P52701), the log2 fold change was 0.03.
Take NIFK (UniProt Q9BYG3): the log2 fold change is -0.05.
Still for that read-out and setting: then OGFOD2 (UniProt Q6N063), with -0.151; and NFATC1 (UniProt O95644), with -0.431.
Take NFIC (UniProt P08651): the log2 fold change was 0.063.
On the same count and under the same terms, then OARD1 (UniProt Q9Y530), with -0.1; and NOB1 (UniProt Q9ULX3), with -0.028; and NARS2 (UniProt Q96I59), with -0.034.
For the target NUP188 (UniProt Q5SRE5), the log2 fold change was 0.011.
As to NFKBIE (UniProt O00221), the log2 fold change was -0.009.
As to NNT (UniProt Q13423), the log2 fold change was 0.013.
The same measure, in the same setting: the same measure for ORC5 (UniProt O43913): 0.021; for MYO1D (UniProt O94832): -0.064.
Regarding OTUD7B (UniProt Q6GQQ9), the log2 fold change was -0.06.
With NUF2 (UniProt Q9BZD4), the log2 fold change is 0.006.
With PBK (UniProt Q96KB5), the log2 fold change was 0.026.
NUDT4 (UniProt Q9NZJ9): the log2 fold change is 0.233.
Same read-out and setting: the same measure for MYD88 isoform 6 (UniProt Q99836): 0.007; for MRPL53 (UniProt Q96EL3): -0.103.
As to MTMR6 (UniProt Q9Y217), the log2 fold change was 0.044.
Same read-out and setting: the same measure for NELFCD (UniProt Q8IXH7): 0.015.
On to NPLOC4 isoform 2 (UniProt Q8TAT6), for which the log2 fold change is 0.032.
The same measure, in the same setting: then NCOR2 (UniProt C9J0Q5), with 0.033; and NUDT5 (UniProt Q9UKK9), with -0.051.
In the case of NMT1 (UniProt P30419), the log2 fold change was -0.147.
For the target PARD3 (UniProt Q8TEW0), the log2 fold change was -0.288.
